This is an account of results in PubChem BioAssay.

Assay [1] is described as follows: compounds binding Alexa647 anti-His antibody – biochemical, small-molecule microarray, 635 nm fluorescence, artefact control for SMM control protein annotation, primary screen (AID 1128).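 Also: score merges feature fluorescence with signal-to-noise for each printed compound spot.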 The following applies: higher = more signal.
Assay [2] relates to Human papillomavirus type 1a E7 protein (residues 1-88). The assay is described as follows: HPV1a E7 small-molecule binders, primary screen, biochemical, small-molecule microarray, residues 1-88, 635 nm (AID 1129). The settings on record: small-molecule microarray binding, fluorescence 635 nm; higher = more signal.
Assay [3] deals with Focal adhesion kinase 1 (Homo sapiens) (UniProt Q05397). The experiment in a line: PTK2 protein binding on printed compound slides – biochemical, small-molecule microarray, 635/667 nm fluorescence, BSA, DTT, primary screen (AID 1130).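 Also: composite of spot emission at 667 nm and signal to noise over triplicate slides.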 The settings on record: 635 nm fluorescence, higher = more signal.
Chain of Focal adhesion kinase 1 (Homo sapiens) (Q05397 whole entry, looked up): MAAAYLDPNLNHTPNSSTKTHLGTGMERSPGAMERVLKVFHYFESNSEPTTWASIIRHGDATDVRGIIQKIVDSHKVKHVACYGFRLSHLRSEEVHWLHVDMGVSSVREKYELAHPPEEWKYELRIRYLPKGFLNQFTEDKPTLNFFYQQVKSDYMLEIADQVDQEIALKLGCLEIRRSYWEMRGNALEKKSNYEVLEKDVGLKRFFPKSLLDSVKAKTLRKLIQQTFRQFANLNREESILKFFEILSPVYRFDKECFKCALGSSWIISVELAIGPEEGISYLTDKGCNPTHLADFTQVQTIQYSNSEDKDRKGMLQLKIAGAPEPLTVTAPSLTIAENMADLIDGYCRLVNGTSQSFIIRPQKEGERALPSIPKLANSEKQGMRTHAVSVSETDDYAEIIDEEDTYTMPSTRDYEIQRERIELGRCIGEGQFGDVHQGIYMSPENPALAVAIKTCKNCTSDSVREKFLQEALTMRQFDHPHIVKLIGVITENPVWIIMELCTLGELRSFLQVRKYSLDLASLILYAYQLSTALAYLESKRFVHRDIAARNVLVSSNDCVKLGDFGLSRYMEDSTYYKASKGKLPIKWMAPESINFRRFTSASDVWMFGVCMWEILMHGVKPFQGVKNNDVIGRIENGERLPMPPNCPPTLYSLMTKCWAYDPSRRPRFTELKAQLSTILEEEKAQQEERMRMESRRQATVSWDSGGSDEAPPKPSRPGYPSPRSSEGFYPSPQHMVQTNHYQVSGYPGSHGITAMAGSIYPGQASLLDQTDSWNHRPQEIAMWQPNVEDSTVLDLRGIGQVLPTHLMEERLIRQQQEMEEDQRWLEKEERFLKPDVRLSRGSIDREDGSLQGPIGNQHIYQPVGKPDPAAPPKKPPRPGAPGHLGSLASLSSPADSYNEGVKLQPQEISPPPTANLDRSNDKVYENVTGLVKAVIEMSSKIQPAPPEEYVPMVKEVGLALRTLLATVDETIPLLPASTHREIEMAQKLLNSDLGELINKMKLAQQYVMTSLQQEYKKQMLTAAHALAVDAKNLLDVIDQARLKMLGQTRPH
Assay [4] has as its system Fibrinogen (Alexa647-labelled). The experiment in a line: Alexa647-fibrinogen binding to printed small molecules – biochemical, small-molecule microarray, 635/667 nm fluorescence, artefact control for SMM control-protein annotation, profiling panel (AID 1131).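 Also: z-score merges 667 nm fluorescence with per-spot signal-to-noise over triplicate slides.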 The following applies: fibrinogen-A647 binding fluorescence, higher = more signal.
Assay [5] addresses Follistatin (Homo sapiens) (UniProt P19883). The assay is described as follows: FST protein binding to printed compounds – biochemical, small-molecule microarray, 635/667 nm fluorescence, primary screen (AID 1132). The following applies: 635 nm fluorescence, higher = more signal.
The target in assay [6] is Fibroblast growth factor 2 (Homo sapiens) (UniProt P09038). The experiment in a line: basic fibroblast growth factor binding to printed compounds – biochemical, small-molecule microarray, 635/667 nm fluorescence, primary screen (AID 1133). The following applies: FGF2, fluorescence 635/667, higher = more signal.
Chain of Fibroblast growth factor 2 (Homo sapiens) (P09038 whole entry, looked up): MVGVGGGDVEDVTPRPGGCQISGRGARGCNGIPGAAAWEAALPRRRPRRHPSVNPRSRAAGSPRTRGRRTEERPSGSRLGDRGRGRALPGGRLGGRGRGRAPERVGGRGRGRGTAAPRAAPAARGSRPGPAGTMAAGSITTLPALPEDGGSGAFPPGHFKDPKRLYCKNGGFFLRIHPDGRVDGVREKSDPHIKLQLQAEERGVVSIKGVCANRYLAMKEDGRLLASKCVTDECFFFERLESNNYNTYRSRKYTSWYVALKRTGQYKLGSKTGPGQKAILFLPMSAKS
The nature of assay [7]: JC-1 mitochondrial potential readout, lung cancer cells – cell-based, A549, JC-1 fluorescence, basal, 24 h, 100 nL, profiling panel (AID 1138).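 Also: A549 lung adenocarcinoma cells under basal conditions with no added stimulus; test concentration not given here.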 The following applies: higher = more signal.
A further assay deals with Lefty1. The assay is described as follows: Lefty1 protein binding to printed compounds – biochemical, small-molecule microarray, 635/667 nm fluorescence, primary screen (AID 1139). The following applies: fluorescence 635/667, higher = more signal.
In assay [8] the test system is wheat germ agglutinin (Triticum aestivum), Alexa647-labelled. The experiment in a line: Alexa647-WGA lectin binding to printed small molecules – biochemical, small-molecule microarray, 635/667 nm fluorescence, artefact control for SMM control-protein annotation, profiling panel (AID 1140).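 Also: score merges 667 nm feature emission with signal to noise over triplicate slides.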 The settings on record: WGA-A647 binding, 635 nm fluorescence, higher = more signal.

In assay [9] the target is Luciferin 4-monooxygenase (Photinus pyralis) (UniProt P08659). The assay is described as follows: inhibition of purified Photinus pyralis luciferase – biochemical, luminescence, purified enzyme, 2006 set, primary screen (AID 1141).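 Also: cell-free assay with purified firefly luciferase at 100 ng per well in PBS; test concentration not given here.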 The settings on record: purified firefly luciferase, SteadyGlo luminescence, 30 min; higher = more signal, called active from +8 up or from −8 down.
Chain of Luciferin 4-monooxygenase (Photinus pyralis) (P08659 whole entry, looked up): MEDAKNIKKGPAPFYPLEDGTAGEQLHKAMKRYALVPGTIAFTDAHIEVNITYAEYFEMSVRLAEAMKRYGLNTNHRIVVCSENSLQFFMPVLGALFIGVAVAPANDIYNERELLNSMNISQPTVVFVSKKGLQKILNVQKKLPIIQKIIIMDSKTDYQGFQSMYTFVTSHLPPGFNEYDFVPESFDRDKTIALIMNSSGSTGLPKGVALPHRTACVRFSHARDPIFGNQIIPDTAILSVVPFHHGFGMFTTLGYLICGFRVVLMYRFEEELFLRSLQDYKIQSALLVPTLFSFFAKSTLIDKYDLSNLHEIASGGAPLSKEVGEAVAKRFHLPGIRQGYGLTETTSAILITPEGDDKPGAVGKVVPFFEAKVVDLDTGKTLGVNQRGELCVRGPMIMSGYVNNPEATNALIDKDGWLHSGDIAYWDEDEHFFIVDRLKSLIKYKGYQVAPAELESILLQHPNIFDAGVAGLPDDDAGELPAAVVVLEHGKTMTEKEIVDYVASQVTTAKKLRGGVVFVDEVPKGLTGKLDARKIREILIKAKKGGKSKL

The source made the active and inactive calls.

Chain of Follistatin (Homo sapiens) (P19883 whole entry, looked up): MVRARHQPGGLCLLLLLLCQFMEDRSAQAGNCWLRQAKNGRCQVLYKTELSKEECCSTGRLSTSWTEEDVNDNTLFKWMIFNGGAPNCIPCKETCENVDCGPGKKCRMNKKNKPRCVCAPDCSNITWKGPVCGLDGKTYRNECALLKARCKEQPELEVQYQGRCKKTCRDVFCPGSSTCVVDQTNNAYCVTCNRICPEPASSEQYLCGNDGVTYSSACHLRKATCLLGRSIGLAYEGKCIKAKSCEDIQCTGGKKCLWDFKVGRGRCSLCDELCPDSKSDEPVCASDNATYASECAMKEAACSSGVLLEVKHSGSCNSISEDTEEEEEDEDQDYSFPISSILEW

As for `COc1ccc(C#Cc2ccc3c(c2)[C@]2(C(=O)N3)[C@H](C(=O)NC[C@H](O)c3ccccc3)[C@H]3C(=O)O[C@H](c4ccccc4)[C@H](c4ccccc4)N3[C@@H]2c2ccc(OCCO)cc2)cc1`, the composite z-score in [1] was found to be 0.408; in assay [2], 0.991; in assay [3], 0.303; in assay [4], 0.964; in assay [5], 1.36; in [6] it was 1.19. Besides, the values for the composite z-score (with Lefty1; in assay [8]) were 1.22 and 1.13, respectively. For the same molecule, the z-score in assay [7] was -1.96; in [9], -1.58 (inactive).

`COc1cc(C(O)C2C=CC3C(=O)N(c4ccccc4)C(=O)C3N2Nc2ccc(C#N)cc2)cc(OC)c1OC` (stereo not given): the composite z-score in assay [1] turned out to be 2.58; in [2], 1.31; in [3] it was 1.04; in assay [4] it was 1.11; in assay [5], 1.02; in assay [6] it was 0.0977. Further, the composite z-score in the assay on Lefty1 was -0.0667; in assay [8] it was 1.51. Further, the z-score is 0.142 in assay [7] and 0.282 (inactive) in assay [9].

As to `COC(=O)[C@@]1(Cc2ccccc2N=[N+]=[N-])COC(c2ccc(OCCCO)cc2)=N1`, the composite z-score came to 1.19 in assay [1]; 1.16 in [2]; 0.676 in assay [3]; 0.492 in assay [4]; 1.27 in [5]; 0.3 in [6]. The figures for the composite z-score (in the assay with Lefty1; in assay [8]) were -0.57 and 0.439, respectively. Moreover, the results for the z-score in assay [7] and in assay [9] were 0.719 and -1.93 (inactive), respectively.

On to `CCCNC(=O)[C@@H]1c2ccccc2C(=O)N(Cc2ccccc2)[C@H]1c1ccc(CO)cc1`, for which the composite z-score in assay [1] is 1.88; in [2], -0.081; in assay [3] it was -0.255; in assay [4], 0.213; in [5] it was 0.122; in assay [6], -0.193. In addition, the composite z-score is -0.82 in the assay on Lefty1 and 0.935 in [8]. Moreover, the z-score is -0.109 in assay [7] and -0.322 (inactive) in assay [9].

Regarding `O=C(O)[C@@]1(Cc2ccccc2)N=C(c2ccc(OCCCO)cc2)O[C@H]1c1ccccc1`, the composite z-score in [1] was 1.31; in assay [2] it was -0.112; in [3] it was -0.233; in [4], 0.967; in assay [5] it was 0.572; in [6], -0.686. The composite z-score in the assay on Lefty1 stood at 0.194; in [8] it was 0.915. The z-score in [7] is 0.593; in assay [9] it was 1.16 (inactive).

For `COc1c(C)cc(-c2cc3c(c(-c4ccc(Oc5ccccc5)cc4)n2)[Si](C(C)C)(C(C)C)OC3)cc1C`, the composite z-score was -0.271 in assay [1]; -0.582 in assay [2]; -0.0939 in assay [3]; -0.551 in assay [4]; -0.228 in assay [5]; 0.515 in assay [6]. Besides, the values for the composite z-score (with Lefty1; in assay [8]) were 0.38 and -0.0472, respectively. Further, the figures for the z-score in assay [7] and in assay [9] were 0.577 and 0.279 (inactive), respectively.

As for `O=c1oc(-c2ccccc2)nc2cc(Br)ccc12`, the composite z-score in [1] worked out at 0.118; in assay [2], 0.71; in assay [3], 0.704; in assay [4] it was 0.481; in assay [5], 0.405; in assay [6] it was 0.671. Moreover, the composite z-score in the assay on Lefty1 was determined as 0.585; in assay [8], 0.466. Further, the z-score in [7] was 0.112; in [9], -9.5 (active).

Consider `C=C(COC)/C(=C/C[C@H](OC(=O)c1ccncc1)c1cccc(OCCO)c1)c1cc(C(=O)OC)ccc1OC`, for which the composite z-score came out at 0.844 in assay [1]; 1.1 in assay [2]; 0.381 in [3]; 0.317 in [4]; 0.127 in assay [5]; 0.245 in [6]. The figures for the composite z-score (with Lefty1; in [8]) were 0.819 and 0.0332, respectively. Also, the results for the z-score in assay [7] and in assay [9] were 1.48 and -1.04 (inactive), respectively.

Consider `N#Cc1ccc(NN2C(C(O)c3cccs3)C=CC3C(=O)N(c4ccccc4)C(=O)C32)cc1` (stereo not given), for which the composite z-score in assay [1] is -0.272; in [2], 0.685; in [3] it was 0.421; in assay [4], 0.71; in assay [5], 0.556; in assay [6], -0.216. The composite z-score in the assay on Lefty1 is -0.257; in assay [8], 0.578. Besides, the z-score was 0.989 in assay [7] and -0.589 (inactive) in assay [9].

In the case of `COC(=O)[C@@]1(Cc2ccccc2)[C@H]2c3cc(C(=O)N(C)C)n(Cc4cc(C)n(C)n4)c3C[C@H]2CN1C(=O)c1ccccc1`, the composite z-score was 1.95 in [1]; 1.13 in assay [2]; 0.57 in assay [3]; -0.103 in assay [4]; 0.229 in assay [5]; -0.768 in [6]. Besides, the composite z-score in the assay with Lefty1 was -0.169; in [8], 0.889. The z-score in assay [7] was -0.127; in assay [9], 0.887 (inactive).

Take `COC(=O)C1=CC(CCCO)=CC(C2CC2)N(Cc2sc3ccccc3c2Cl)C=C1C(=O)OC` (stereo not given): the composite z-score in assay [1] came to 3.11; in assay [2], 1.25; in assay [3], 1.31; in assay [4], 1.04; in assay [5], 0.939; in assay [6], 0.0634. Moreover, the composite z-score amounted to 0.222 with Lefty1 and 0.728 in assay [8]. Besides, the z-score is 1.14 in assay [7] and -0.96 (inactive) in assay [9].

With `C=C[C@H](COC(C)=O)N(Cc1ccc(OC(C)=O)c(OC)c1)S(=O)(=O)c1ccc(Br)cc1`, the composite z-score in assay [1] is 1.29; in assay [2] it was 1.12; in [3], -0.174; in assay [4] it was 0.59; in assay [5] it was 1.37; in assay [6], 1.75. In addition, the composite z-score in the assay on Lefty1 stood at 1.02; in assay [8], 0.492. Moreover, the z-score was 1.15 in assay [7] and 0.271 (inactive) in assay [9].

Turning to `CCOC(=O)C[C@H]1[C@H](OC(=O)c2ccc(-c3ccccc3)cc2)[C@@H](NC(=O)Cc2ccc(OC)cc2)c2cc(OCCCO)ccc2N1C(=O)c1ccc2ccccc2n1`, the composite z-score is 0.262 in [1]; 0.644 in assay [2]; 0.529 in assay [3]; 0.897 in assay [4]; -0.0303 in assay [5]; -0.433 in [6]. Also, the composite z-score is 0.484 with Lefty1 and 0.419 in assay [8]. The z-score in assay [7] was 0.895; in assay [9], -0.639 (inactive).

`CC(C)NC(=O)[C@@H]1c2ccccc2C(=O)N(Cc2ccccc2)[C@H]1c1ccc(CO)cc1`: the composite z-score is 0.166 in assay [1]; 0.482 in assay [2]; 0.512 in assay [3]; -0.367 in assay [4]; -0.797 in [5]; 0.394 in assay [6]. For the same molecule, the composite z-score is -1.54 with Lefty1 and 0.826 in [8]. The z-score in [7] is 0.484; in assay [9], 0.413 (inactive).
